The values below come from PubChem BioAssay (NCI).

Where “and” joins values, the source holds several entries; their conditions need not be identical. Equal values may be shown once. Compounds without any hit were thinned out: in the full panel of roughly 83,000, 20% have a hit.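 Plates (96-well) were seeded with cells, treated with compound at one concentration, and incubated for 48 hours before percent growth was determined.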 Calls of active or inactive are those of the source. How the source made its calls: active means growth percent below 10; inactive means the rest.

The test has as its system MDA-MB-468 breast. Kind of test: NCI-60 one-dose screen, 48 h (100 = growth as untreated, 0 = no growth, -100 = all killed). As to conditions: 10 µM unless noted.
With `CCCCCCCCCCCCCCCCCCn1cc[n+](C)c1`, the growth was -42.3% (active) and -20.4% (active). Regarding `O=[N+]([O-])/C=C\c1ccc2c(c1)OCO2`, the growth was 82% (inactive). For the compound `C#COc1cccc(Nc2ncnc3cc(NC(=O)CF)ccc23)c1`, the growth is 80.2% [6.25 µM] (inactive). The same measure for `OCCNC(Cc1ccccc1)c1ccc2c(c1)OCO2` (stereo not given): 97.7% (inactive); for `C/C(=N/OC(=O)N(C)C)c1ccc(Cl)c(Cl)c1`: 120% (inactive); for `Cc1cc[c-]cc1.Fc1c[c-]c(-c2ccccn2)c(F)c1.[Pt+2].c1ccc([PH+](c2ccccc2)c2ccccn2)cc1`: 51% (inactive). `CC1(C)CC2(CC(C)(C)c3cc(O)c(O)cc32)c2cc(O)c(O)cc21`: the growth is 83.1% (inactive). In the case of `CO[C@@H](c1ccccc1Cl)[C@H](C)OC(N)=O` it was 91.6% (inactive). The same measure for `C[C@@H]1C[C@@]2(C)[C@@H](CC[C@@H]3[C@@H]2CC[C@]2(C)C(=O)CC[C@@H]32)CC1=O`: 95.4% (inactive); for `C[C@@]12CCCc3coc(c31)C(=O)c1cc3c(cc12)C(=O)C1=C(NCCS1(=O)=O)C3=O`: -65.6% (active); for `Cc1ccc(C(Cc2ccccc2)NCCO)cc1` (stereo not given): 96.7% (inactive).

With `CCC(Br)(CC)C(=O)NC(N)=O`, the growth was 97.7% (inactive). `COc1ccc(NP2(=O)OCC(C)(N)CO2)cc1` (stereo not given): the growth is 105% (inactive). Turning to `CC12CCC3C4CCC(=O)C=C4CCC3C1CC1CC(=O)OC12` (stereo not given), the growth was 102% (inactive). The same measure for `CCC1(CCSC#N)C(=O)NC(=O)NC1=O`: 107% (inactive); for `O=C1C2CCC1C(N1CCCC1)CC2` (stereo not given): 105% (inactive); for `O=C1OCCC1Br` (stereo not given): 106% (inactive). In the case of `CC(=O)O[C@H]1CC[C@H]2[C@@H]3CC=C4c5nc(-c6ccccc6)sc5CC[C@]4(C)[C@H]3CC[C@]12C` it was 57.2% (inactive). For the compound `O=C(O)c1cc([N+](=O)[O-])cc([N+](=O)[O-])c1`, the growth is 103% (inactive).

Consider `C=CCOC(=O)C(Br)CC` (stereo not given), for which the growth was 98% (inactive). In the case of `C[n+]1c(/C=C/c2ccc(N(CCCl)CCCl)cc2)sc2ccccc21` it was -0.963% (active); in that of `C/C=C(\C)C(=O)O[C@@H]1C(O)[C@H]2OC(COC(=O)CCC(=O)CCCCCC[C@H](CCCCC)O[C@@H]3OC(C)[C@H](OC(C)=O)C(O)[C@H]3O2)[C@H]1OC(=O)/C=C/c1ccccc1` (stereo not given in full), -8.84% (active). For the compound `COc1ccc(/C=C/c2cc(OC)c(OC)c(OC)c2)cc1NC(=O)/C=C/c1ccc(F)cc1`, the growth was 13.3% (inactive). The same measure for `CCOC(=O)CCC(NC(=O)C(Cc1ccc(N(CCCl)CCCl)cc1)NC=O)C(=O)OCC` (stereo not given): -89.3% (active). The same measure for `[Cl][Sn]([c]1ccccc1)([c]1ccccc1)[c]1ccccc1`: -75% (active); for `CC(C)(N)Cc1ccccc1`: 114% (inactive); for `Fc1c[c-]c(-c2ccccn2)c(F)c1.[CH3-].[Pt+2].c1ccc([PH+](c2ccccc2)c2ccccn2)cc1`: -21.7% (active). The same measure for `CCCC[C@H](NC(=O)[C@H]1CCCN1C)C(=O)N(C)[C@H](C[C@@H](OC(C)=O)c1nc(C(=O)N[C@@H](Cc2ccccc2)C[C@H](C)C(=O)OCC)cs1)C(C)C`: 7.04% (active).

Regarding `CC1=CC(=O)CCC12CCOC2=O` (stereo not given), the growth was 105% (inactive). Regarding `C=CC[n+]1ccc(-c2cc[n+](CC=C)cc2)cc1`, the growth is 66.6% (inactive).

Turning to `CCOC(=O)Nc1cc(Cl)c([N+](=O)[O-])c(NC(=O)OCC)n1`, the growth is 87.2% (inactive). In the case of `c1ccc(COc2ccc3[nH]cc(CCN(Cc4ccccc4)Cc4ccccc4)c3c2)cc1` it was 87.9% (inactive); in that of `COc1ccc2c(c1)c(-c1nc(-c3c[nH]c4ncccc34)cs1)cn2CCCCN1CCCCC1`, -75.6% (active). As for `CC(C)(C)N1CC1C#N` (stereo not given), the growth was 97% (inactive). The same measure for `CC[C@H](C)[C@H](NC(=O)C12CC(NC(C)=O)(C1)C2)C(=O)N(C)[C@H](C[C@@H](OC(C)=O)c1nc(C(=O)N[C@@H](Cc2ccccc2)C[C@H](C)C(=O)OC)cs1)C(C)C`: 5.12% (active). For the compound `CNC(=O)O/N=C(/C)c1ccc(Cl)cc1`, the growth is 105% (inactive). As to `COc1ccc(N(CC(=O)NCCC[Te]c2ccccc2)C(=O)c2ccccc2)cc1`, the growth was 97.2% (inactive). The same measure for `COC(=O)[C@@H](NC(=O)c1cn(CCC2CCCCC2)c2ccccc12)C(C)(C)C`: 82.3% (inactive). On to `COc1ccc(C(c2ccc(OC)cc2)C(Cl)(Cl)Cl)cc1`, for which the growth is 18% (inactive). The same measure for `N[C@@H](CCC(=O)CCl)C(=O)O`: 102% [20 µM] (inactive).
